Potency data for twelve compounds are collected here from PubChem BioAssay (NCATS).

Results filed as inconclusive are left out. Activity calls are given as the source filed them. Unless noted, calls come from the whole dose curve; as a rule, active = well fitted curve in the direction sought with a large enough effect; inconclusive = small, poorly fitted or top-dose-only effect, or another doubt; inactive = no such curve, though single readings can be large; an effect the other way counts as inactive or inconclusive.

Assay [1] concerns the target Cytochrome P450 2C9 (Homo sapiens) (UniProt P11712). Put plainly: Cytochrome P450 family 2 subfamily C member 9 (CYP2C9) small molecule antagonists: luciferase biochemical (cell-free) qHTS assay (AID 1645842; active = well fitted curve in the direction sought with a large enough effect in the repeat runs; an effect the other way counts as inactive or inconclusive; note: nearly all actives have a fitted effect of over 55% in size; note: potency is the fitted concentration of half-maximal effect). Summed up: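 Luminescence, after 20 min with luciferin detection reagent, reflected CYP2C9 turnover during a 1 h NADPH-driven reaction at 37C. Enzyme-substrate mix contained 0.4% bovine serum albumin and was preincubated with compound 10 min at room temperature.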
(In general: qHTS replaces the single test concentration by a dilution series.)

Assay [2] is described as follows: Primary qHTS for inhibitors of nuclear receptor binding SET domain protein 2 (NSD2) in an isogenic RCH-ACV NSD2 p.E1099K mutant (9B) (AID 1645876). Note: nearly all actives have a fitted effect of over 70% in size.
The nature of assay [3]: Primary qHTS for inhibitors of nuclear receptor binding SET domain protein 2 (NSD2) in an RCH-ACV wild type WT cells (2C) (AID 1645877). Note: nearly all actives have a fitted effect of over 70% in size.
Assay [4] addresses Cytochrome P450 2D6 (Homo sapiens) (UniProt P10635). In words: Cytochrome P450 family 2 subfamily D member 6 (CYP2D6) small molecule antagonists: luciferase biochemical (cell-free) qHTS assay (AID 1645840; active = well fitted curve in the direction sought with a large enough effect in the repeat runs; an effect the other way counts as inactive or inconclusive; note: series mostly up to about 57 µM; nearly all actives have a fitted effect of over 55% in size). Summed up:
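P450-Glo luminescent screen: recombinant CYP2D6 enzyme–proluciferin substrate mix preincubated with compound 10 min at room temperature, then NADPH regeneration added for 1 h at room temperature. Detection reagent added for 20 min; luciferin light read as relative luminescence units.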

Chain of Cytochrome P450 2C9 (Homo sapiens) (P11712 whole entry, looked up): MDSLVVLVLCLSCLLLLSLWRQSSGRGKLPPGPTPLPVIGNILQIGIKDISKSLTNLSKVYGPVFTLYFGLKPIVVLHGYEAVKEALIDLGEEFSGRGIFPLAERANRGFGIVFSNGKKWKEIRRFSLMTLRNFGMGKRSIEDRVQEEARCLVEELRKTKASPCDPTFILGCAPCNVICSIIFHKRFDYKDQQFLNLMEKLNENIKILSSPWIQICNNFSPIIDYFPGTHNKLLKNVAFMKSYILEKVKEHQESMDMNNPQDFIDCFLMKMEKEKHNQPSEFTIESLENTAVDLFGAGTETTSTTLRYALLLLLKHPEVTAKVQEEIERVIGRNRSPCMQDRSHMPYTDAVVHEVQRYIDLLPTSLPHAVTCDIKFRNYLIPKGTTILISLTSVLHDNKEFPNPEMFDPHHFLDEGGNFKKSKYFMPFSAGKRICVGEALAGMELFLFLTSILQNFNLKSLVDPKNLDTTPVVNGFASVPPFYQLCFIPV
Chain of Cytochrome P450 2D6 (Homo sapiens) (P10635 whole entry, looked up): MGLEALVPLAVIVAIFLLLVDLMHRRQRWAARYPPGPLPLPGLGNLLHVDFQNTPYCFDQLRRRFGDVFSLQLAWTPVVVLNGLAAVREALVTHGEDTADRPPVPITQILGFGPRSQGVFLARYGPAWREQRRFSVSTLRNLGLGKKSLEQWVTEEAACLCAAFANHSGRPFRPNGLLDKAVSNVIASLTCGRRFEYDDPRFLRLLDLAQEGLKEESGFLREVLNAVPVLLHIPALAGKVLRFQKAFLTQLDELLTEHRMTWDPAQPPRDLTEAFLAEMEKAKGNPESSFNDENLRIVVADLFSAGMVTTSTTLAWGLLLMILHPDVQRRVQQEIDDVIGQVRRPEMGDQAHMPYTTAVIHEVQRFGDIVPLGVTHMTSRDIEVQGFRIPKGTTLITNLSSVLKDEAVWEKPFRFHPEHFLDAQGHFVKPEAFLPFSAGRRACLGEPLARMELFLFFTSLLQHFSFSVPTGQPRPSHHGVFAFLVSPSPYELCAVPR

For the compound `Cn1c(=O)cc(N2CCCC(N)C2)n(Cc2ccccc2C#N)c1=O` (stereo not given), the Potency entry in assay [1], in assay [2] and in assay [3] was “inactive” throughout.

In the case of `CCS(=O)(=O)N1CCC([C@@H](C)n2c(C)c(C(=O)NCc3c(OC)cc(C)[nH]c3=O)c3ccccc32)CC1`, the Potency result in assay [4], in assay [2] and in assay [3] was “inactive” in each case.

As for `O=C(c1ccc(F)cc1)C1CCN(CCn2c(=O)nc3n(c2=O)CCCC3)CC1`, the Potency entry in assay [1], in assay [2] and in assay [3] was “inactive” throughout.

Turning to `O=S(=O)(O)c1ccc2c(N=Nc3ccc(S(=O)(=O)O)c4ccccc34)c(O)c(S(=O)(=O)O)cc2c1`, in assay [1], the Potency is 12 µM (active).

`CC(C)(C)c1cc(CN2CCN(CC(O)c3ccc(Cl)cc3)CC2)cc(C(C)(C)C)c1O` (stereo not given): in assay [1], the Potency is 8.49 µM (active).

As to `COCC(=O)N1CCc2cc(-c3csc(NC(=O)c4cc(OC)cc(OC)c4)n3)ccc21`, the Potency result in assay [4], in assay [2] and in assay [3] was “inactive” throughout.

On to `CCN(CC)Cc1cc(Nc2ccnc3cc(Cl)ccc23)ccc1O`, for which the Potency result in assay [1] was “inactive”.

`CCn1cc(C2=NOC(C(=O)Nc3c(C)n(C)n(-c4ccccc4)c3=O)C2)c(C)n1` (stereo not given): the Potency in assay [1] is 1.9 µM (active). Further, the Potency result in assay [2] and in assay [3] was “inactive” in each case.

As for `Cc1nnc(C(C)C)n1C1CC2CCC(C1)N2CC[C@H](NC(=O)C1CCC(F)(F)CC1)c1ccccc1` (stereo not given in full), the Potency result in assay [1], in assay [2] and in assay [3] was “inactive” in each case.

For `CC1(C)CCC(C)(C)c2cc([C@@H](O)C(=O)Nc3ccc(C(=O)O)cc3F)ccc21`, the Potency entry in assay [4], in assay [2] and in assay [3] was “inactive” throughout.

For the compound `COc1ccccc1[C@@H]1C2=C(CC(C)(C)CC2=O)Nc2n[nH]c(C(F)(F)F)c21`, the Potency in assay [1] is 8.49 µM (active). Moreover, the Potency result in assay [2] and in assay [3] was “inactive” in each case.

On to `CC(C)C(=O)c1cn(CC(=O)COc2ccc(Oc3ccccc3)cc2)c2ccc(C(=O)O)cc12`, for which the Potency result in assay [1], in assay [2] and in assay [3] was “inactive” each time.
